Pf growth 96h – Primary qHTS for delayed death inhibitors of the malarial parasite plastid, 96 hour incubation; P. falciparum luciferase reporter growth, 96 h; Potency, µM (titrated, usually from 28.7 µM), hits mostly inhibitors; 320,000 tested, 6.9% active
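Two-generation exposure (96 h) targets delayed-death phenotype. Reporter parasites carrying integrated firefly luciferase, in red cells at 2% hematocrit and 0.05% parasitemia final, kept at 37 C, 5% CO2; luminescence loss indicates inhibition.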
Pf growth 48h – Primary qHTS for delayed death inhibitors of the malarial parasite plastid, 48 hour incubation | P. falciparum luciferase growth in erythrocytes, 48 h | Potency, µM (doses to about 28.7 µM), actives largely listed as inhibitors | 310,000 tested, 5.9% active | AID 504832, 2011
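Erythrocytes infected with P. falciparum carrying an integrated firefly luciferase reporter (2% hematocrit, 0.1% parasitemia final) were exposed to compounds in RPMI 1640 with 0.5% Albumax at 37 C, 5% CO2. Growth inhibition was scored as reduced luminescence.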
HCV inhibitor – qHTS Assay for Inhibitors of Hepatitis C Virus (HCV); Huh7.5.1 HCVcc-Cre infection, luciferase reporter, 44 h; AID 651820, 2012; Potency, µM (doses to about 41.8 µM), usual class: inhibitors; 340,000 tested, 3.4% active
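After 44 h co-culture of compound, cells and HCVcc-Cre (~0.5 moi), substrate is added for 15 min at room temperature and luciferase measured over 15 sec. Cells were seeded at 1,000/well and pre-cultured 4 h.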
AMA1-RON2 inh – qHTS for Inhibitors of AMA1-RON; Towards Development of Antimalarial Drug Lead: Primary Screen; Plasmodium falciparum AMA1 (3D7) - RON2 peptide interaction; AlphaScreen AMA1-biotinylated RON2 peptide binding; Potency, µM (doses to about 58.2 µM), actives largely listed as inhibitors; 360,000 tested, 0.2% active; note: nearly all actives have a fitted effect of over 45% in size
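AMA1 (3D7) with his tag at 25 nM final met compounds first, then biotinylated RON2 peptide at 25 nM; detection used donor plus acceptor beads, 10 µg/mL apiece, read by AlphaScreen after 30 min at room temperature.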
Numbers stand for hits; ! = not confirmed by another sample; [ ] = dose if it differs, or a comment. Sampled rows, rich in hits. Any-hit rate of the full collection: about 11%. Calls come from the whole dose curve; as a rule, active = well fitted curve in the direction sought with a large enough effect; inconclusive = small, poorly fitted or top-dose-only effect, or another doubt; inactive = no such curve, though single readings can be large; an effect the other way counts as inactive or inconclusive.

`O=C(NCc1ccncc1)c1cn(-c2ccccc2)nc1-c1cccnc1` gave Pf growth 96h inconclusive, Pf growth 48h 15µM, HCV inhibitor inactive and AMA1-RON2 inh inactive.
For CN(Cc1cn(Cc2ccc(F)cc2)nn1)C1CN(Cc2cn(Cc3ccc(F)cc3)nn2)S(=O)(=O)C1 (stereo unspecified) the results were AMA1-RON2 inh inactive.
`C[C@H](CO)N1C[C@H](C)[C@@H](CN(C)C(=O)C2CCOCC2)Oc2ncc(Br)cc2C1=O` gave AMA1-RON2 inh inactive.
For CCC/C(=N/Nc1ccc(Cl)cc1)c1cnnc(-c2ccccc2)n1 the results were HCV inhibitor 14.1µM and AMA1-RON2 inh inactive.
CC1(C)CC(=O)C2=C(C1)N(c1ccccc1)C(=O)C2(O)C(F)(F)F (stereo unspecified) was read as Pf growth 96h inactive, Pf growth 48h inactive, HCV inhibitor inactive and AMA1-RON2 inh inactive.
Screening CCC1CCC2(CC1)NC(=O)N(CC(=O)Nc1ccc(OC)c(Cl)c1)C2=O (stereo unspecified) returned Pf growth 96h inactive, Pf growth 48h inactive, HCV inhibitor inactive and AMA1-RON2 inh inactive.
Screening COc1ccc(NC(=O)[C@@H](NC(=O)c2ccccc2F)C(C)C)cc1S(=O)(=O)N1CCOCC1 returned Pf growth 96h inconclusive, Pf growth 48h inconclusive, HCV inhibitor inactive and AMA1-RON2 inh inactive.
O=C(O)[C@@H]1[C@H]2C[C@H]3c4[nH]c5ccccc5c4CCN3C[C@@H]2CC[C@@H]1O was read as Pf growth 96h 7.4µM, Pf growth 48h inconclusive, HCV inhibitor inactive and AMA1-RON2 inh inactive.
Screening Cn1c(SCc2ccc(C(=O)Nc3nccs3)cc2)nnc1-c1ccccc1 returned Pf growth 48h 2.33µM, HCV inhibitor inactive and AMA1-RON2 inh inactive.
C/C(CC(=O)NC1CCCC1)=N\NC(=O)Cc1csc(N)n1 was read as Pf growth 96h inactive, Pf growth 48h inactive, HCV inhibitor inactive and AMA1-RON2 inh inactive.
For CC(Oc1ccccc1)C(=O)Nc1ccc(S(=O)(=O)N2CCOCC2)cc1 (stereo unspecified) the results were Pf growth 96h inactive[5.75 µM], Pf growth 48h inactive, HCV inhibitor inactive and AMA1-RON2 inh inactive.
O=C(NCc1cccnc1)c1cn(-c2ccccc2)nc1-c1ccccc1 was read as Pf growth 96h inactive, Pf growth 48h inactive, HCV inhibitor inactive and AMA1-RON2 inh inactive.
For COC(=O)C1[C@@H](OC)C(OC(=O)COc2ccc(OC)cc2)C[C@@H]2CN3CCc4c([nH]c5cc(OC)ccc45)[C@H]3C[C@H]12 (stereo partly specified) the results were Pf growth 96h 6.7µM and Pf growth 48h 8.5µM.
Screening COC(=O)Cc1c[nH]c2cccc(OCC(O)CN(Cc3ccccc3)C(C)C)c12 (stereo unspecified) returned Pf growth 96h inconclusive, Pf growth 48h inconclusive, HCV inhibitor inconclusive and AMA1-RON2 inh inactive.
`COC(C)(C)CCCC(C)C/C=C/C(C)=C/C(=O)OC(C)C` (stereo unspecified) gave Pf growth 96h 15µM!, Pf growth 48h inconclusive, HCV inhibitor inactive and AMA1-RON2 inh inactive.
Screening O=C1c2ccccc2C(=O)c2c(Nc3ccc(CCO)cc3)ccc(O)c21 returned Pf growth 96h inconclusive, Pf growth 48h inconclusive, HCV inhibitor inconclusive and AMA1-RON2 inh 8.9µM.
Screening O=Cc1cccn1-c1nccc(-c2ccco2)n1 returned Pf growth 96h inactive, Pf growth 48h inactive, HCV inhibitor inactive and AMA1-RON2 inh inactive.
`COc1ccccc1NC(=O)Nc1nc(C(N)CC(C)C)cs1` (stereo unspecified) gave AMA1-RON2 inh inactive.
Screening CN(C)CCNC(=O)c1cc2c(s1)-c1ccc(Cl)cc1SC2 returned Pf growth 96h inactive, Pf growth 48h 2.6µM, HCV inhibitor 11µM and AMA1-RON2 inh inactive.
Cc1ccc(-c2nc3cc(Br)cnc3nc2-c2ccc(C)cc2)cc1 was read as Pf growth 96h 15µM, Pf growth 48h inconclusive, HCV inhibitor 13µM and AMA1-RON2 inh inactive.
Screening CNC(=O)N(O)C1N(/N=C/c2ccc(C)cc2)C(=S)SC1(C)C (stereo unspecified) returned Pf growth 96h inactive, Pf growth 48h inactive[0.00184 µM], HCV inhibitor inactive and AMA1-RON2 inh inactive.
For CC1(C)SC(=S)N(/N=C/c2cccnc2)C1N(O)C(=O)Nc1ccccc1 (stereo unspecified) the results were Pf growth 96h inconclusive, Pf growth 48h inactive, HCV inhibitor inactive and AMA1-RON2 inh inactive.
Screening NC(=O)/C(=C/c1cccnc1)NC(=O)c1ccccc1 returned Pf growth 96h inactive, Pf growth 48h inactive, HCV inhibitor inactive and AMA1-RON2 inh inactive.
